# Experimental data taken from ChEMBL document CHEMBL1961873, “Compounds: GSK PKIS; Assays: Nanosyn kinase panel” (2012).
# Biological target: Ribosomal protein S6 kinase alpha-6 (Homo sapiens) (UniProt Q9UK32)
# Settings: at 0.1 µM
# 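Note: reported value is the mean inhibition of RSK4, from the GSK PKIS kinase inhibitor screen.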
# Chain of Ribosomal protein S6 kinase alpha-6 (Homo sapiens) (Q9UK32 whole entry): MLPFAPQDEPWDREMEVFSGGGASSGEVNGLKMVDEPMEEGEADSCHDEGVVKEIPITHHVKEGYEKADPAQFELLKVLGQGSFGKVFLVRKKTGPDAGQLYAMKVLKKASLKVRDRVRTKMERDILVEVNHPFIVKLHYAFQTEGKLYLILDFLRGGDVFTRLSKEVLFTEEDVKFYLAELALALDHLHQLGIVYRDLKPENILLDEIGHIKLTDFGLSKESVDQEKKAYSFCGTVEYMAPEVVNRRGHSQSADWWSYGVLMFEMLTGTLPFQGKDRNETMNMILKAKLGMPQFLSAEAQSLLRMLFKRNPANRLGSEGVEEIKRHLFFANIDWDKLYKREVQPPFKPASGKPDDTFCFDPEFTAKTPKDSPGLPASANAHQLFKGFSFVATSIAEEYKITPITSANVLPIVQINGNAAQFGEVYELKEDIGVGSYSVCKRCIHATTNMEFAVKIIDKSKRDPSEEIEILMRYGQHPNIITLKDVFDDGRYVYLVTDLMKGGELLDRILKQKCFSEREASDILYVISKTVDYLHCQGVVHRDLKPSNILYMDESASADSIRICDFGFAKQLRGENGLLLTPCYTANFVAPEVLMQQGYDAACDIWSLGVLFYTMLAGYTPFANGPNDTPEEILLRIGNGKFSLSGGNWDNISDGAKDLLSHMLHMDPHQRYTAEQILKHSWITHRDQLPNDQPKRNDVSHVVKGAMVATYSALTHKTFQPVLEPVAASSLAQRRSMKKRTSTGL
row,Structure (SMILES),inhibition [%]
1,Fc1ccc(-c2nn3ccccc3c2-c2ccncc2)cc1,1.1
2,CCCN(CCS(C)(=O)=O)Cc1ccc(-c2ccc3ncnc(Nc4ccc(OCc5cccc(F)c5)c(Cl)c4)c3c2)o1,1.43
3,COc1cc(/C=N/Nc2ncnc3[nH]ncc23)ccc1O,2.97
4,c1cc(-c2cnn3nc(N4CCOCC4)ccc23)nc(NC2CC2)n1,0.29
5,CN1CCC(n2cnc(-c3ccc(F)cc3)c2-c2ccnc(N)n2)CC1,1.08
6,Fc1ccc(-c2nn3ncccc3c2-c2ccnc(Nc3ccc4c(c3)OCCO4)n2)cc1,2.06
7,COc1ccc(-c2oc3ncnc(N)c3c2-c2ccc(NC(=O)Nc3cc(C(F)(F)F)ccc3F)cc2)cc1,0.74
8,CCN(CC)S(=O)(=O)c1ccc(OC)c(Nc2ncc(-c3ccccc3)o2)c1,1.64
9,Cc1ccc(O)cc1Nc1ccnc2cc(-c3ccccn3)ccc12,0.21
10,COc1ccc(-c2nn3ncccc3c2-c2ccnc(Nc3ccc4c(c3)OCCO4)n2)cc1,0.7
11,COc1cccc(-n2ncc3c(N/N=C/c4ccc(F)cc4)ncnc32)c1,1.4
12,CC1=C(C(=O)Nc2cc(Cl)c3[nH]ncc3c2)C(c2ccc(C(F)(F)F)cc2)CC(=O)N1 (stereo not given),7.7
13,COc1cccc(-c2c[nH]c3c(N/N=C/c4ccncc4)ncnc23)c1,1.63
14,CC(C)(CO)CNC(=O)c1ccc2c(c1)/C(=N/Nc1ccc(S(N)(=O)=O)cc1)C(=O)N2,1.62
15,NS(=O)(=O)c1ccc(N/N=C2\C(=O)Nc3ccc4ncccc4c32)cc1,13
16,CCn1c(-c2nonc2N)nc2cnc(Oc3cccc(NC(=O)c4ccc(N(C)C)cc4)c3)cc21,2.31
17,c1ccc(-c2nc3n(c2-c2ccc4c(c2)OCO4)CCC3)nc1,1.28
18,NC(=O)c1sc(-n2cnc3ccc(C(F)(F)F)cc32)cc1OCc1ccccc1Br,0.36
19,COc1ccc(-c2cc3c(N)ncnc3o2)cc1,-0.28
20,N#Cc1c(NC(=O)c2ccc(F)cc2)sc2c1CCCC2,-0.96
